In the supplement of paper PMC9262897, “Low-cost anti-mycobacterial drug discovery using engineered E. coli” (Nature Communications, 2022):
Where a name gives a salt, the structure may show the parent alone. ± gives the standard deviation of the averaged measurements.

What was measured:
Assay in all cases: growth (OD600 after 10 h); higher = more growth (less inhibition)
[1] = system: E. coli TESEC Alr+ wild-type control; settings: compound 0.1 mM; raw OD600 reference: median of DMSO wells 0.241, cell-free background 0.041
Protocol: (§1)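 TESEC Mtb Alr E. coli, or the Alr+ wild-type control, in 384-well plates with Prestwick library compounds at 0.1 mM and 1% DMSO, across arabinose induction levels of 1E3 to 1E7 nM. Growth is read as OD600 after 10 h at 37 °C in triplicate biological replicates.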

[2] = system: E. coli TESEC Mtb Alr; settings: compound 0.1 mM
Protocol: as §1

[3] = system: E. coli TESEC Mtb Asd; settings: compound 0.1 mM
Protocol: (§2)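 TESEC E. coli strains in which the native enzyme is deleted and replaced by arabinose-inducible Mtb Asd, DapB, CysH or TrpD, each grown in its selective medium. Strains were screened against the Prestwick library at 0.1 mM and 1% DMSO in 384-well format at low and high arabinose induction. Growth is read as OD600 after 10 h in triplicate.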

[4] = system: E. coli TESEC Mtb DapB; settings: compound 0.1 mM
Protocol: as §2

[5] = system: E. coli TESEC Alr+ wild-type control; settings: compound 0.1 mM; raw OD600 reference: median of DMSO wells 0.49, cell-free background 0.052
Protocol: (§3)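 TESEC Mtb Alr E. coli (ΔaraC ΔtolC ΔentC Δalr ΔdadX, arabinose-inducible Mtb Alr) or the Alr+ wild-type control strain, grown in defined M9-fructose medium without D-alanine in 96-well plates with Prestwick library compounds at 0.1 mM and 1% DMSO. Low Alr induction is 0.1 µM arabinose and high induction is 10 mM arabinose.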

[6] = system: E. coli TESEC Mtb Alr; settings: compound 0.1 mM; remark: listed apart in the source
Protocol: as §3

[7] = arabinose 1000 nM, raw OD600 reference: median of DMSO wells 0.294, cell-free background 0.041
[8] = arabinose 10000 nM, raw OD600 reference: median of DMSO wells 0.264, cell-free background 0.041
[9] = arabinose 100000 nM, raw OD600 reference: median of DMSO wells 0.201, cell-free background 0.041
[10] = arabinose 1000000 nM, raw OD600 reference: median of DMSO wells 0.193, cell-free background 0.041
[11] = arabinose 10000000 nM, raw OD600 reference: median of DMSO wells 0.146, cell-free background 0.041
[12] = arabinose induction (level): High, raw OD600 reference: median of DMSO wells 0.331, cell-free background 0.041
[13] = arabinose induction (level): Low, raw OD600 reference: median of DMSO wells 0.417, cell-free background 0.041
[14] = arabinose induction (level): High, raw OD600 reference: median of DMSO wells […], cell-free background 0.041
[15] = arabinose induction (level): Low, raw OD600 reference: median of DMSO wells 0.227, cell-free background 0.041
[16] = arabinose 100 nM, raw OD600 reference: median of DMSO wells 0.413, cell-free background 0.052
[17] = arabinose 10000000 nM, raw OD600 reference: median of DMSO wells […], cell-free background 0.052

SMILES | growth [1] | growth [2, 7] | growth [2, 8] | growth [2, 9] | growth [2, 10] | growth [2, 11] | growth [3, 12] | growth [3, 13] | growth [4, 14] | growth [4, 15] | growth [5] | growth [6, 16] | growth [6, 17]
O=C(O)c1cc(=O)c2c(OCC(O)COc3cccc4oc(C(=O)O)cc(=O)c34)cccc2o1 [Cromolyn disodium salt] | 0.2571 ± 0.0016 | 0.311 ± 0.019 | 0.275 ± 0.0036 | 0.21 ± 0.014 | 0.201 ± 0.011 | 0.14 ± 0.0057 | 0.389 ± 0.04 | 0.489 ± 0.01 | 0.189 ± 0.013 | 0.228 ± 0.034 | 0.602 ± 0.064 | 0.403 ± 0.011 | 0.361 ± 0.01
C=CCc1ccccc1OCC(O)CNC(C)C (configuration not stated) [Alprenolol hydrochloride] | 0.217 ± 0.0068 | 0.267 ± 0.013 | 0.259 ± 0.013 | 0.199 ± 0.023 | 0.156 ± 0.0022 | 0.145 ± 0.0043 | 0.322 ± 0.074 | 0.419 ± 0.027 | 0.183 ± 0.011 | 0.284 ± 0.059 | 0.446 ± 0.015 | 0.405 ± 0.013 | 0.363 ± 0.013
O=c1[nH]c(=O)n([C@H]2C[C@H](O)[C@@H](CO)O2)cc1I [Idoxuridine] | 0.2463 ± 0.002 | 0.285 ± 0.0078 | 0.268 ± 0.012 | 0.206 ± 0.0098 | 0.203 ± 0.0061 | 0.15 ± 0.0075 | 0.257 ± 0.057 | 0.276 ± 0.032 | 0.185 ± 0.0093 | 0.202 ± 0.03 | 0.483 ± 0.064 | 0.369 ± 0.032 | 0.376 ± 0.021
OCc1cc(C(O)CNCCCCCCOCCCCc2ccccc2)ccc1O (configuration not stated) [Salmeterol] | 0.166 ± 0.0032 | 0.181 ± 0.012 | 0.159 ± 0.0031 | 0.171 ± 0.0065 | 0.0641 ± 0.0012 | 0.151 ± 0.0035 | 0.176 ± 0.01 | 0.202 ± 0.049 | 0.208 ± 0.017 | 0.214 ± 0.017 | 0.399 ± 0.032 | 0.349 ± 0.0092 | 0.201 ± 0.033
CC1(C)O[C@@H]2[C@@H](CO[C@@]3(COS(N)(=O)=O)OC(C)(C)O[C@@H]23)O1 [Topiramate] | 0.234 ± 0.0043 | 0.291 ± 0.0074 | 0.2714 ± 0.0027 | 0.18 ± 0.018 | 0.204 ± 0.0062 | 0.136 ± 0.0016 | 0.243 ± 0.055 | 0.295 ± 0.057 | 0.19 ± 0.01 | 0.203 ± 0.022 |  | 0.4226 ± 0.0021 | 0.302 ± 0.0096
c1ccc(CNc2ncnc3nc[nH]c23)cc1 [Aminopurine, 6-benzyl] | 0.208 ± 0.0066 | 0.243 ± 0.0086 | 0.262 ± 0.006 | 0.19 ± 0.014 | 0.166 ± 0.0054 | 0.149 ± 0.013 | 0.279 ± 0.014 | 0.339 ± 0.072 | 0.169 ± 0.0055 | 0.197 ± 0.022 | 0.509 ± 0.077 | 0.416 ± 0.0048 | 0.361 ± 0.0061
CC(=O)[C@H]1CC[C@H]2[C@@H]3C[C@H](C)C4=CC(=O)CC[C@]4(C)[C@H]3[C@@H](O)C[C@]12C [Medrysone] | 0.122 ± 0.0039 | 0.162 ± 0.0096 | 0.2463 ± 0.002 | 0.1231 ± 0.00055 | 0.112 ± 0.003 | 0.138 ± 0.0029 | 0.217 ± 0.02 | 0.385 ± 0.041 | 0.179 ± 0.018 | 0.18 ± 0.0064 | 0.457 ± 0.067 | 0.399 ± 0.0044 | 0.213 ± 0.018
COc1cc([S+](C)[O-])ccc1-c1nc2cccnc2[nH]1 (configuration not stated) [Sulmazole] | 0.227 ± 0.0056 | 0.282 ± 0.023 | 0.264 ± 0.0096 | 0.161 ± 0.027 | 0.2 ± 0.0059 | 0.1223 ± 0.00055 | 0.231 ± 0.039 | 0.387 ± 0.049 | 0.18 ± 0.0052 | 0.209 ± 0.0037 |  | 0.392 ± 0.0053 | 0.342 ± 0.034
NC[C@H]1CC[C@H](C(=O)O)CC1 [Tranexamic acid] | 0.254 ± 0.0017 | 0.293 ± 0.0074 | 0.282 ± 0.0046 | 0.215 ± 0.031 | 0.186 ± 0.002 | 0.141 ± 0.0029 | 0.381 ± 0.056 | 0.446 ± 0.026 | 0.188 ± 0.011 | 0.214 ± 0.018 |  | 0.411 ± 0.0076 | 0.349 ± 0.0049
CC(C)(C)NCC(O)COc1cccc2c1CCC(=O)N2 (configuration not stated) [Carteolol hydrochloride] | 0.236 ± 0.0081 | 0.285 ± 0.02 | 0.2521 ± 0.002 | 0.197 ± 0.043 | 0.181 ± 0.0071 | 0.143 ± 0.0038 | 0.222 ± 0.024 | 0.349 ± 0.1 | 0.187 ± 0.0085 | 0.217 ± 0.022 |  | 0.405 ± 0.009 | 0.334 ± 0.0046
CN(C)c1nc(N(C)C)nc(N(C)C)n1 [Altretamine] | 0.251 ± 0.0091 | 0.315 ± 0.018 | 0.254 ± 0.0079 | 0.209 ± 0.0047 | 0.176 ± 0.008 | 0.163 ± 0.009 | 0.475 ± 0.017 | 0.436 ± 0.037 | 0.217 ± 0.015 | 0.267 ± 0.019 |  | 0.404 ± 0.017 | 0.317 ± 0.02
CCCCCN(C)CCC(O)(P(=O)(O)O)P(=O)(O)O [Ibandronate sodium] | 0.245 ± 0.0075 | 0.287 ± 0.01 | 0.25 ± 0.0058 | 0.196 ± 0.011 | 0.182 ± 0.0036 | 0.131 ± 0.0067 | 0.364 ± 0.022 | 0.448 ± 0.015 | 0.206 ± 0.0027 | 0.232 ± 0.035 |  | 0.422 ± 0.01 | 0.358 ± 0.014
CC(C)(C)c1ccc(C(O)CCCN2CCC(C(O)(c3ccccc3)c3ccccc3)CC2)cc1 (configuration not stated) [Terfenadine] | 0.205 ± 0.0036 | 0.207 ± 0.14 | 0.296 ± 0.0092 | 0.181 ± 0.0044 | 0.136 ± 0.072 | 0.158 ± 0.0023 | 0.265 ± 0.054 | 0.421 ± 0.013 | 0.199 ± 0.013 | 0.239 ± 0.014 |  | 0.0737 ± 0.031 | 0.0518 ± 0.00085
